# Bioassay records (PubChem)
# CendR NRP1 mod – modulators of CendR peptide binding to human neuropilin-1. AID 602438. 360,000 compounds, 0.85% hits. inhibition, % at 25 µM. FAM-RPARPAR peptide binding to NRP-1, fluorescence polarization;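 active means inhibition or corrected inhibition above about 18%, plus a signal ratio from 0.5 to 1.5, limit read from the data, passing the limit was not always enough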
# ADAM10 inh – inhibits human ADAM10; O14672; recombinant ADAM10, EDANS/DABCYL FRET peptide cleavage, 3 h; inhibition, % at 7 µM; 370,000 compounds, 0.62% hits; AID 720582;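 active means inhibition above a per-campaign cutoff equal to the mean of compounds falling between control-based bounds plus 3 SD, cut at about 20% in these data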;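 further: 0% = DMSO wells while the 100% control is not disclosed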
# HGIII-sPLA2 inh – Blocks human group III sPLA2 activity. Q9NZ20. QFRET BODIPY PC-A2 liposome hydrolysis, fluorescence. 370,000 compounds, 0.56% hits. inhibition, % at 12.2 µM;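 active means inhibition above mean plus 3 SD of compounds lying within the high and low control bounds, cut at about 19% in these data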;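 further: 0% = median of test compound wells and 100% = no enzyme DMSO wells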
# Target sequence (Q9NZ20 whole entry, looked up): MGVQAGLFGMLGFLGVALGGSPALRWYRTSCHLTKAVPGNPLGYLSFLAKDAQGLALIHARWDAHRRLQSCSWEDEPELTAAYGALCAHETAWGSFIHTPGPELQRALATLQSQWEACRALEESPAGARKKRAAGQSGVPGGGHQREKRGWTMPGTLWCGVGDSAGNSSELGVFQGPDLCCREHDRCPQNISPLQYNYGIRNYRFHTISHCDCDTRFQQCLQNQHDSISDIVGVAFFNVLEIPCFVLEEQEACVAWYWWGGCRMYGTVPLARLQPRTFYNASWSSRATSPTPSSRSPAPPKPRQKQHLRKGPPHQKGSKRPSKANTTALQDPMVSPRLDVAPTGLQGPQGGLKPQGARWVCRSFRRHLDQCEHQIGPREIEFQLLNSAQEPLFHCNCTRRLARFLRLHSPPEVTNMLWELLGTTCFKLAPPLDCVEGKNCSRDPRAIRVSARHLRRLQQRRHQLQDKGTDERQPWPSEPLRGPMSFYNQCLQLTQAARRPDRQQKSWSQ
# ADAM17 inh – ADAM17 inhibition, QFRET primary screen. inhibition, % at 6.95 µM. AID 720648. recombinant ADAM17, EDANS/DABCYL FRET peptide cleavage. 370,000 compounds, 0.83% hits. P78536;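 active means inhibition above the mean of compounds lying between control limits plus 3 SD, set per campaign, cut at about 8.5% in these data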;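 further: 0% = DMSO-only wells as the low control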
# proKLK7 act – activators of human kallikrein-7 zymogen; P49862; 370,000 compounds, 0.9% hits; purified proKLK7, EDANS-DABCYL substrate fluorescence; 100% is mature enzyme control, 0% vehicle; AID 652039; activation, % at 7 µM;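 active means activation above the mean of all tested compounds plus 3 SD, computed per campaign excluding outliers beyond control limits, cut at about 13% in these data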
# The depositor's hits bear a star; nt = no result given. In the library only some 3.4% were active in any assay of this set; here they are far more common.
SMILES,CendR NRP1 mod,ADAM10 inh,HGIII-sPLA2 inh,ADAM17 inh,proKLK7 act
Cc1cccc(C(=O)OCC(=O)Nc2c(C)n(C)n(-c3ccccc3)c2=O)c1,19*,2,2,1,0
Cc1ccc2nc(-c3ccc(C#N)cc3)c(Cc3cccc(F)c3)n2c1,nt,-354,-5,-94,-28
O=C(NCc1ccccc1)C1=C[C@H](C2CCCCC2)C[C@H](OCc2ccc(CO)cc2)O1,18*,-3,-6,3,0
Cc1onc(-c2c(F)cccc2Cl)c1C(=O)Nc1c(C)n(C)n(-c2ccccc2)c1=O,5,-3,-4,1,0
O=c1[nH]c2ccccc2c2nc3ccccn3c12,-6,-9,-2,-1,0
C/C(=C\c1ccccc1)C(=O)N1CCN(c2cccc(C(F)(F)F)c2)CC1,29*,15,-2,5,0
COc1ccc(S[C@]2(C(=O)N3CCN(c4ncccn4)CC3)CC(=O)N(C(=O)/C=C/c3ccccc3)[C@@H]2c2ccc(OC)cc2)cc1,nt,6,10,4,0
CCN(CC)C(=O)CC[C@@H]1CC[C@]2(CCCN(S(C)(=O)=O)C2)O1,nt,-10,9,-1,0
O=C([C@@H]1CC=C[C@@H]2CCN(C3CCCCC3)C(=O)[C@@H]21)N1CCN(c2ccccc2)CC1,23*,-6,3,-6,0
COC(=O)c1cccc(NC(=O)c2ccc(S(=O)(=O)N(C)c3ccccc3OC)cc2)c1,0,12,-28,3,1
C[C@@H]1CN(C(=O)OC(C)(C)C)CCN1c1ccc(N2CCS(=O)(=O)CC2)c(C#N)c1,nt,-9,-6,-3,0
O=C(COCc1ccccc1)NC1CCCCN(Cc2cccc(Cl)c2)C1=O (stereo unspecified),nt,6,-2,3,1
Cc1ccc(F)cc1NC(=O)COC(=O)C1CC2CCCC(C1)C2=O (stereo unspecified),30*,-28,5,-4,0
CC(C)(C)C(=O)NC1CCCCN(Cc2cccc(Cl)c2)C1=O (stereo unspecified),nt,-2,4,4,0
COc1ccc(-c2cc(C)no2)cc1S(=O)(=O)NCc1cccc(C)c1,36*,2,-11,-1,0
C=CCN1C(=O)[C@H](CC(=O)NCCC(C)C)[C@@]2(C(=O)OCC)CCCC=C12,nt,-7,-2,-3,0
CCN(c1ccccc1)S(=O)(=O)c1ccc(C(=O)N(CCCN(C)C)c2nc3cc4c(cc3s2)OCO4)cc1,22*,-5,-9,0,0
CCCCCCCCN1C(=O)[C@@H](CC(=O)NCCCOCCCC)C[C@@]2(C(=O)OC)C1=C[C@H](COCc1ccccc1)O[C@@H]2C,nt,6,-16,3,1
CN1CCCCC(NC(=O)c2ccc3ccccc3c2)C1=O (stereo unspecified),nt,-1,2,-2,0
CS(=O)(=O)N(CC(=O)Nc1ccccc1F)C1CCCCC1,23*,2,-1,0,-1
CC(=O)OCCNc1cc(SCc2ccco2)c2nonc2c1[N+](=O)[O-],27*,nt,nt,nt,nt
N#CC1(Nc2ccc(-c3ccc(NC4(C#N)CCCC4)cc3)cc2)CCCC1,1,22*,-4,19*,0
CCOC(=O)Nc1nnc(-c2cccc(OC)c2)s1,26*,-283,-6,-79,-14
NS(=O)(=O)c1ccc(NC2=CC(=O)C(=O)c3ccccc32)cc1,31*,-2,8,1,0
O=C(Nc1cccc(C(F)(F)F)c1)C1Cc2c(-c3cccc(F)c3)ccnc2O1 (stereo unspecified),30*,14,-5,6,0
SMILES,CendR NRP1 mod,ADAM10 inh,HGIII-sPLA2 inh,ADAM17 inh,proKLK7 act
CN1CCCN(S(=O)(=O)c2ccc3c(c2)n(C)c(=O)c(=O)n3C)CC1,nt,-12,6,-1,0
CCOC(=O)C(NC(=O)Nc1ccccc1)(OCC)C(F)(F)F (stereo unspecified),-7,-1,2,-1,0
O=C(N[C@@H]1CCCc2c1cnn2-c1ccc(F)cc1F)c1ccccn1,nt,-2,7,-2,nt
O=C1N(c2ccccc2)CC2CC(c3ccccc3)N3CCCC123 (stereo unspecified),nt,-16,12,-8,0
CCCCN1CCS(=O)(=O)N(Cc2cn(Cc3cccc(Cl)c3)nn2)C(C(=O)OC)C1 (stereo unspecified),nt,5,2,1,0
O=C1c2cccc(OCC(=O)N3CCCc4ccccc43)c2CCN1Cc1ccccc1,0,3,-9,1,0
CC(C)(O)[C@@H]1CC(=O)[C@]2(C)[C@H](CC[C@@]3(C)[C@H](c4ccoc4)OC(=O)[C@H]4O[C@]432)[C@@]1(C)/C=C\C(=O)O,26*,8,-8,3,1
O=C(CN1C(=O)C2(OCCCO2)c2ccccc21)NCc1ccc(F)cc1,nt,2,2,-1,0
Nc1c(C(=O)N2CCN(CCc3ccccc3)CC2)cnn1-c1ccccc1,nt,5,2,-2,0
Cc1cccc(-n2ccc(=O)c(C(=O)Nc3ccc(S(=O)(=O)Nc4onc(C)c4C)cc3)n2)c1,36*,2,1,-3,1
CCOc1ccc(N(CC(=O)Nc2c(C)n(C)n(-c3ccccc3)c2=O)S(=O)(=O)c2cc(OC)ccc2OC)cc1,nt,-12,5,-4,0
O=C1C(c2ccccc2)=[N+]([O-])c2ccccc21,30*,-5,17,-5,0
CCN1CCN(c2ncc(C(=O)N3CCN(c4ccccc4OC)CC3)c3ccccc23)CC1,22*,-4,-2,-2,0
C=CC(=O)Nc1ccc(Nc2nc(NC3CCC(N(C)C)CC3)nc3c2ncn3C(C)C)cc1 (stereo unspecified),27*,nt,nt,nt,nt
C=CCN=C1NC(c2ccccc2C(F)(F)F)C(C(=O)OC)=C(C)N1Cc1ccccc1C(F)(F)F (stereo unspecified),nt,-2,0,0,0
CC1CCC(NC(=O)CSc2nncn2C)CC1 (stereo unspecified),23*,-12,0,2,0
CCC(C)NC(=O)c1oc2ccc(S(=O)(=O)N3CCC4(CC3)OCCO4)cc2c1C (stereo unspecified),6,-2,-4,2,0
CC(NC(=O)CSc1nc2c(c(C(F)(F)F)n1)CCc1ccccc1-2)c1ccccc1 (stereo unspecified),28*,0,6,-5,0
Cc1cc(C)n(C(C)CNS(=O)(=O)c2ccc(C)c(C)c2)n1 (stereo unspecified),7,4,1,-1,0
COc1cccc(NC(=O)CN(C)C(=O)c2cccc(NS(=O)(=O)c3ccccc3)c2)c1,30*,-19,-4,-1,-1
Cc1ccc(F)cc1C(=O)N1CCCCC1c1cc(C(=O)NCc2ccccc2)no1 (stereo unspecified),22*,-3,-5,-1,0
Cc1cccn2c(=O)c(C(=O)NC3CCCCC3C)c(O)nc12 (stereo unspecified),44*,-99,-1,-29,0
Cc1occc1-c1nnc(SCC(=O)Nc2ccc3ncccc3c2)n1-c1ccccc1,nt,-13,-12,-1,1
CC(C)(C)C(=O)COC(=O)c1cc(-c2ccncc2)nc2ccccc12,27*,-40,-15,-11,-2
